GPR151 ag: activates the human receptor GPR151. AID 1508602. activation, % at 11.2 µM. PathHunter beta-arrestin GPR151 cells, luminescence. Q8TDV0. 1% of 650,000 active; in the data active means activation above about 4.9%;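 further: 0% = median of compound wells and 100% = cells with positive control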
TEAD-YAP inh: TEAD-YAP interaction inhibition | HEK-TIYL cells, TEAD-Gal4/YAP UAS-luciferase luminescence | inhibition, % at 9.12 µM | AID 1259422 | 1.4% of 640,000 active; in the data active means inhibition above about 32%;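 further: 0% = median of test compound wells and 100% = reference inhibitor wells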
MITF inh: human MITF inhibition, primary screen | O75030 | AlphaScreen MITF homodimerization, bead proximity signal | AID 1259374 | 0.91% of 650,000 active | inhibition, % at 2.6 µM; in the data active means inhibition above about 50%;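 further: 0% = vehicle wells with protein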
FBW7 act: human FBW7 E3 ligase activation, primary screen | 0.13% of 650,000 active | Q969H0 | AlphaScreen FBW7–phospho-cyclin E peptide binding, activator screen | AID 1259310 | normalized activity (activation), % at 26.1 µM; in the data active means normalized activity above about 1.9%;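 further: purified mutant Fbw7 with reduced substrate affinity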
Target sequence (Q969H0 whole entry, looked up): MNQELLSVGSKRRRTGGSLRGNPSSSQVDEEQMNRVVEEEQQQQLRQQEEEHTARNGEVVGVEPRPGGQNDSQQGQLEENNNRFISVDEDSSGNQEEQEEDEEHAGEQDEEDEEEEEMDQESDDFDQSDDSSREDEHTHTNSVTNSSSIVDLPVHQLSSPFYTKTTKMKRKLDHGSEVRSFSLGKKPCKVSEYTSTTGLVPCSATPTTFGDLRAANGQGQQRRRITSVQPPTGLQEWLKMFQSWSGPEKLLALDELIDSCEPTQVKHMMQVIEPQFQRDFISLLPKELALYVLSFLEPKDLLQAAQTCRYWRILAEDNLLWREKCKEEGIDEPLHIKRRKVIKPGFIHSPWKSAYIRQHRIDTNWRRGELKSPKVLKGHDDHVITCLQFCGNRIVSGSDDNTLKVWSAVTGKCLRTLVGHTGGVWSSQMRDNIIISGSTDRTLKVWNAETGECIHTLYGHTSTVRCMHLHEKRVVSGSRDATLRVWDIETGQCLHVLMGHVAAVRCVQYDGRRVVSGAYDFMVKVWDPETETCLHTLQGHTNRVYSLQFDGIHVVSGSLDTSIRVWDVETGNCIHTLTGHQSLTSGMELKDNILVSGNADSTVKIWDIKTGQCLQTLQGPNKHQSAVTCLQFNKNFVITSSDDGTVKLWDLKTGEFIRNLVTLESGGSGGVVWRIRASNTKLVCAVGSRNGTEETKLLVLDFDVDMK
GPR151 confirm: confirmation of human GPR151 activators; shares compounds with GPR151 ag; GPR151 PathHunter beta-arrestin cells, luminescence, 90 min; % of EA-reagent control over plate median; activation, % at 11.2 µM; 6,700 tested, under 10 active; AID 1508609;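 active means mean percent activation across replicates above the confirmation screen cutoff of 4.91%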
GPR119 counter: activates human GPR119 in a GPR151 counter-screen; GPR119 PathHunter beta-arrestin cells, luminescence, 90 min; 0 = compound-well median, 100 = enzyme-acceptor control; shares compounds with GPR151 ag; 0.3% of 6,700 active; activation, % at 11.2 µM;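 active means mean percent activation in the counterscreen above 29.09%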;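 further: counterscreen on off-target GPR119 to flag nonselective hits from the GPR151 activator screen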
An asterisk follows results filed as active; ! = a repeat was not active. In the library only some 3.5% were active in any assay of this set; here they are far more common.

How did COc1ccc(Br)cc1CN(CCCN(C)C)CCCN(C)C do in these assays?
GPR151 ag: 1; TEAD-YAP inh: -6; MITF inh: 48; FBW7 act: 0

Results for OC[C@@H]1CCCN1c1ccnc2c(-c3ccsc3)cnn12 ?
GPR151 ag: 2; TEAD-YAP inh: 9; MITF inh: -18; FBW7 act: 0

What do the screens show for `Cc1ccc(CNC(=O)c2ccc([N+](=O)[O-])cc2Cl)cc1`?
GPR151 ag: 1; TEAD-YAP inh: -7; MITF inh: -3; FBW7 act: 0

How did O=C1CCC(c2sc(Cl)c(Cl)c2Cl)=NN1c1ccccc1 do in these assays?
GPR151 ag: 12*; TEAD-YAP inh: -4; MITF inh: 4; FBW7 act: 0; GPR151 confirm: 0; GPR119 counter: -5

What do the screens show for `c1ccc2c(-c3cnn4c(N5CCOCC5)ccnc34)cccc2c1`?
GPR151 ag: -1; TEAD-YAP inh: -41; MITF inh: -6; FBW7 act: 0

How did Cc1ccc(C(=O)O)cc1NC(=O)Nc1ccc([N+](=O)[O-])cc1 do in these assays?
GPR151 ag: 2; TEAD-YAP inh: 10; MITF inh: 5; FBW7 act: 0

How did CC(=O)Oc1ccc2c(=O)c(Oc3ccccc3)c(C(F)(F)F)oc2c1 do in these assays?
GPR151 ag: 0; TEAD-YAP inh: -10; MITF inh: -1; FBW7 act: 1

Results for CC1CCN(c2ccc(C(=O)N3CCOCC3)cc2[N+](=O)[O-])CC1 ?
GPR151 ag: 5.2*; TEAD-YAP inh: -14; MITF inh: -5; FBW7 act: 0; GPR151 confirm: -1; GPR119 counter: -18

How did COc1ccc(-c2cc(-c3ccccc3)nc(SC3CC(=O)N(c4ccc(C)cc4)C3=O)c2C#N)cc1 (stereo not given) do in these assays?
GPR151 ag: -1; TEAD-YAP inh: 9; MITF inh: 8; FBW7 act: 0

How did COc1ccc(C(=O)n2nc(N)c3cc4ccc(C)cc4nc32)cc1 do in these assays?
GPR151 ag: -2; TEAD-YAP inh: -37; MITF inh: 10; FBW7 act: 0

How did N=c1oc2c(ccc3ccccc32)cc1-c1nc(-c2cccc(Br)c2)cs1 do in these assays?
GPR151 ag: -2; TEAD-YAP inh: 5; MITF inh: 16; FBW7 act: 0

How did CC(=O)c1nn(-c2ccc([N+](=O)[O-])cc2)cc1C(=O)c1cccs1 do in these assays?
GPR151 ag: -1; TEAD-YAP inh: -1; MITF inh: 13; FBW7 act: 0

What do the screens show for `Cc1ccc(S(=O)(=O)CCC(=O)N2CCN(c3ccccn3)CC2)cc1`?
GPR151 ag: 5.1*; TEAD-YAP inh: -3; MITF inh: 4; FBW7 act: 0; GPR151 confirm: 0; GPR119 counter: -3

What do the screens show for `O=C(O)c1cccc(NC(=S)NC(=O)c2ccccc2[N+](=O)[O-])c1`?
GPR151 ag: 0; TEAD-YAP inh: -13; MITF inh: -18; FBW7 act: 0

What do the screens show for `CCOc1ccc(NC(=O)c2cccnc2)c([N+](=O)[O-])c1`?
GPR151 ag: 5.8*; TEAD-YAP inh: 46*; MITF inh: 0; FBW7 act: 0; GPR151 confirm: 1; GPR119 counter: 8

Results for Cc1cc(C)c(C#N)c(SC/C=C/c2ccccc2)n1 ?
GPR151 ag: 7.0*; TEAD-YAP inh: -2; MITF inh: 4; FBW7 act: 0; GPR151 confirm: -1; GPR119 counter: -10

How did O=C(O)C/C(=C\c1ccc2c(c1)OCCO2)c1nc2ccccc2s1 do in these assays?
GPR151 ag: 2; TEAD-YAP inh: 0; MITF inh: -6; FBW7 act: 0

What do the screens show for `Cc1cc2nnc(SCC(=O)N3CCC(C)CC3)n2c(N)n1`?
GPR151 ag: 4.9*; TEAD-YAP inh: -7; MITF inh: 3; FBW7 act: 0; GPR151 confirm: 1; GPR119 counter: -1

How did Cc1cc(C(=O)N(CC#N)CC#N)ccc1[N+](=O)[O-] do in these assays?
GPR151 ag: 7.7*; TEAD-YAP inh: -8; MITF inh: -6; FBW7 act: 0; GPR151 confirm: 0; GPR119 counter: 5

What do the screens show for `O=C(Nc1ccc(S(=O)(=O)Nc2nccs2)cc1)C(c1ccccc1)c1ccccc1`?
GPR151 ag: 5.5*; TEAD-YAP inh: 0; MITF inh: 9; FBW7 act: 0; GPR151 confirm: 0; GPR119 counter: 0

What do the screens show for `CCOC(=O)NC(Nc1nc(C2CC2)cs1)(C(=O)OCC)C(F)(F)F` (stereo not given)?
GPR151 ag: -1; TEAD-YAP inh: 2; MITF inh: 2; FBW7 act: 0

How did COc1ccc(-c2nnc(SCC(=O)Nc3cccc(Cl)c3C)nc2-c2ccc(OC)cc2)cc1 do in these assays?
GPR151 ag: 5.8*; TEAD-YAP inh: 9; MITF inh: 2; FBW7 act: 0; GPR151 confirm: -1; GPR119 counter: -6

What do the screens show for `O=C(On1c(-c2ccccc2F)nc2ccccc2c1=O)c1ccccc1Cl`?
GPR151 ag: 1; TEAD-YAP inh: -4; MITF inh: 15; FBW7 act: 0

Results for COc1cc(/C=C2/C(=O)NC(=O)N(c3ccc(Cl)cc3)C2=O)cc(OC)c1O ?
GPR151 ag: 16*; TEAD-YAP inh: 4; MITF inh: 12; FBW7 act: 0; GPR151 confirm: 0; GPR119 counter: 12

What do the screens show for `CCOC(=O)C1=C(C)N(c2ccc(Br)cc2)C(C)=C(C(=O)OCC)C1c1cccc([N+](=O)[O-])c1`?
GPR151 ag: 0; TEAD-YAP inh: 10; MITF inh: 12; FBW7 act: 0

How did CCOC(=O)c1sc2nc(COC(=O)c3ccc(C#N)cc3)[nH]c(=O)c2c1C do in these assays?
GPR151 ag: 0; TEAD-YAP inh: 4; MITF inh: 10; FBW7 act: 0

What do the screens show for `CN(C)S(=O)(=O)c1cccc(C(=O)n2ncc(C#N)c2N)c1`?
GPR151 ag: 5.3*; TEAD-YAP inh: 5; MITF inh: -8; FBW7 act: 0; GPR151 confirm: 0; GPR119 counter: 0

Results for COc1cc(CNC(C)c2ccccc2)cc(Cl)c1OCC(N)=O (stereo not given) ?
GPR151 ag: 0; TEAD-YAP inh: 10; MITF inh: -18; FBW7 act: 0

Results for Cc1nnc(SCc2ccccc2)[nH]c1=O ?
GPR151 ag: 4; TEAD-YAP inh: 7; MITF inh: -3; FBW7 act: 0

Results for CCCNC(=O)c1cc(-c2ccccn2)nc2ccccc12 ?
GPR151 ag: 0; TEAD-YAP inh: 9; MITF inh: 9; FBW7 act: 0

How did CC1CCN(S(=O)(=O)c2ccc3c(c2)OCCN3C)CC1 do in these assays?
GPR151 ag: -1; TEAD-YAP inh: -5; MITF inh: 0; FBW7 act: 0

Source: PubChem BioAssay (The Scripps Research Institute Molecular Screening Center)
